Screening data as filed in PubChem.
Most compounds without a hit are left out; they make up all but 9.2% or so of the library.
ELG1 repair inh = inhibitors of ELG1-dependent DNA repair in HEK293T cells; HEK293T ELG1-luciferase reporter, luminescence, 16 h; DNA damage induced by 5-fluorouridine; Potency, µM (highest dose often 46.1 µM), actives largely listed as inhibitors; 330,000 tested, 2.3% active; also: nearly all actives have a fitted effect of over 55% in size
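Quantitative HTS, concentration-response format. 2,000 cells/well co-treated with 5-fluorouridine and compound, 16 hr in 5% CO2 at 37 °C; ONE-Glo luminescence read after 30 min.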
SMN2 splice up = increases expression of the SMN2 splice variant. HEK293 SMN2-luciferase splicing reporter, luminescence, 30-36 h. Potency, µM (highest dose often 46.1 µM), actives largely listed as activators. 210,000 tested, 2.8% active; also: nearly all actives have a fitted effect of over 55% in size
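qHTS luciferase splicing reporter: luminescence rises when SMN2 exon 7 is included in transfected HEK293 cells. Compound exposure lasted 30-36 h at 37C, with 4.5 mM final sodium butyrate as control, followed by a ONE-Glo read.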
NPC1 prom act = activators of NPC1 promoter. Potency, µM (series often up to 9.22 µM), usual class: activators. Huh7 NPC1 promoter luciferase reporter, 24 h. 320,000 tested, 2.4% active. AID 485313; also: nearly all actives have a fitted effect of over 60% in size
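Luminescence read-out of NPC1 promoter-driven luciferase in stably transfected Huh7 cells; compounds delivered in DMSO and left 24 h at 37C, 5% CO2, qHTS titration format.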
Rab9 promoter act = Rab9 promoter activation; Potency, µM (titrated, usually from 9.22 µM), actives largely listed as activators; Huh7 Rab9 promoter-luciferase reporter, luminescence, 24 h; AID 485297; 320,000 tested, 2.8% active; also: nearly all actives have a fitted effect of over 60% in size
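Cell-based reporter: Huh7 stable for Rab9 promoter-driven luciferase, plated in reduced-serum medium with 10% FBS at 1500 cells/well, compound-treated 24 h at 37 °C, luminescence read after 10 min reagent.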
FLuc modulator = firefly luciferase modulation, counter-screen for miR-21 project; purified FLuc, Km substrates, luminescence inhibition; Potency, µM (titrated, usually from 57.5 µM), usual class: inhibitors; P08659; AID 588342; 360,000 tested, 6.9% active; also: nearly all actives have a fitted effect of over 55% in size
Target sequence (P08659 whole entry, looked up): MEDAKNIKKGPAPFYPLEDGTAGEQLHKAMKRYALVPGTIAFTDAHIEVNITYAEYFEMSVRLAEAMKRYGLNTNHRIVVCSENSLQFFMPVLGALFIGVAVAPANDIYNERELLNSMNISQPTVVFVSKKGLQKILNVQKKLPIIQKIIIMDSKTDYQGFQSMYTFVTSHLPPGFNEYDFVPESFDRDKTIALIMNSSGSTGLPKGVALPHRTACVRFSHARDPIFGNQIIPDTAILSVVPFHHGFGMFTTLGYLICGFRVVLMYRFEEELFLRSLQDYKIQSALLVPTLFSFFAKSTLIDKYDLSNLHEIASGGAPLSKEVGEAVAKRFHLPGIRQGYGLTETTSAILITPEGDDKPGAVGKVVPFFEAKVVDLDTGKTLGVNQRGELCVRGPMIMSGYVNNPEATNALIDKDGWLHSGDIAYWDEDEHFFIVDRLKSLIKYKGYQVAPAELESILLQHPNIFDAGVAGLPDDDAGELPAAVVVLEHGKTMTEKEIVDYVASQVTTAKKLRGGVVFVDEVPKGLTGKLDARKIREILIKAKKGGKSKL
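Purified P. pyralis luciferase, 10 nM final, with Km-level 10 uM D-luciferin and 10 uM ATP in 50 mM Tris acetate pH 7.5, 10 mM Mg acetate, 0.01% Tween-20, 0.05% BSA; 6-point qHTS titration about 60 µM downward; luminescence read.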
ELG1 genotoxic = induces genotoxicity in HEK293T cells with luciferase-tagged ELG1; AID 504466; Potency, µM (doses to about 46 µM), hits mostly activators; HEK293T ELG1-luciferase reporter, luminescence, 16 h; 330,000 tested, 1.3% active; also: nearly all actives have a fitted effect of over 60% in size
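Genotoxicity was scored as increased ELG1-luciferase reporter signal, measured by ONE-Glo luminescence (30 min, room temperature). Compound or vehicle exposure of the HEK293T reporter cells lasted 16 hr at 37°C.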
Large screens that a line does not name were inactive. Calls follow the shape of the dose curve; as a rule, active = well fitted curve in the direction sought with a large enough effect; inconclusive = small, poorly fitted or top-dose-only effect, or another doubt; inactive = no such curve, though single readings can be large; an effect the other way counts as inactive or inconclusive.

COc1cc(/C=C2\SC(=S)N(CCC(=O)NCCc3ccccc3)C2=O)cc(OC)c1OC	none (no result: SMN2 splice up)
O=C(Oc1ccc2c(c1)OCO2)c1cc2c(s1)CCC2	FLuc modulator 3.8µM
C=CCOc1ccc(C(=O)NC2CCCCC2)cc1	ELG1 repair inh inconclusive, NPC1 prom act inconclusive, Rab9 promoter act inconclusive, FLuc modulator 12µM, ELG1 genotoxic inconclusive (no result: SMN2 splice up)
CCN(CCCNC(=O)CNC(=O)c1nn(-c2ccc(OC)c(OC)c2)c(=O)c2ccccc12)c1ccccc1	ELG1 repair inh 10.3µM (no result: SMN2 splice up)
CC(=O)OCC(=O)N1N=C(c2ccc3ccccc3c2)CC1c1ccccc1 (stereo not given)	NPC1 prom act inconclusive, Rab9 promoter act 3.2µM
O=C(Nc1cccc(-c2nc3ccccc3[nH]2)c1)c1cccc(NC(=O)c2ccco2)c1	ELG1 repair inh inconclusive, FLuc modulator inconclusive
O=C(O)CCC(=O)Nc1ccc(SSc2ccc(NC(=O)CCC(=O)O)cc2)cc1	FLuc modulator inconclusive (no result: SMN2 splice up)
CCCc1cc(C(=O)Nc2ccc(F)c(Cl)c2)no1	FLuc modulator 5.4µM, ELG1 genotoxic inconclusive (no result: SMN2 splice up)
COc1ccc(/C=N/NC(=O)c2nc(-c3ccccc3)cc(-c3ccccc3)n2)cc1	ELG1 repair inh 6.5µM, FLuc modulator 2.7µM
CC(C)(C)c1ccc(/C=N/NC(=O)CN2CCS(=O)(=O)CC2)cc1	none (no result: SMN2 splice up)
Cc1ccc2c(=O)cc(C(=O)Nc3ccc(S(=O)(=O)N(C)Cc4ccccc4)cc3)oc2c1C	none (no result: ELG1 repair inh, NPC1 prom act, Rab9 promoter act, ELG1 genotoxic)
NNC(=O)c1ccc(Cn2cc(Cl)cn2)cc1	ELG1 repair inh inconclusive
COc1ccc(-c2nc3sc(CCNC(=O)C(=O)Nc4cc(C)cc(C)c4)c(C)n3n2)cc1	none (no result: ELG1 repair inh, SMN2 splice up, NPC1 prom act, Rab9 promoter act, ELG1 genotoxic)
Cc1cc(NC(=O)CSc2nc3ccccc3cc2C#N)no1	ELG1 repair inh inconclusive, NPC1 prom act inconclusive, Rab9 promoter act inconclusive, FLuc modulator inconclusive (no result: SMN2 splice up)
COc1ccc(/C=N/N2C(=N)SCC2=O)cc1	ELG1 repair inh inconclusive, NPC1 prom act inconclusive, FLuc modulator 3.38µM, ELG1 genotoxic inconclusive (no result: SMN2 splice up)
CC1CCN(S(=O)(=O)c2ccc3c(c2)N(CC(=O)NCCCN2CC(C)CC(C)C2)C(=O)CS3)CC1 (stereo not given)	ELG1 repair inh inconclusive (no result: SMN2 splice up)
CN(C)C(=O)c1ccc(NC(=O)Cn2nnnc2-c2ccccc2F)cc1	none (no result: ELG1 repair inh, NPC1 prom act, Rab9 promoter act, ELG1 genotoxic)
Cc1ccc(NC(=O)C(CC(C)C)NS(=O)(=O)c2ccc3c(c2)oc(=O)n3C)c(C)c1 (stereo not given)	none (no result: ELG1 repair inh, NPC1 prom act, Rab9 promoter act, ELG1 genotoxic)
CC(=O)c1cccc(S(=O)(=O)Nc2cc(C(F)(F)F)ccc2N2CCOCC2)c1	none (no result: SMN2 splice up)
Cc1csc(NC(=O)Nc2ccc(Cl)cc2)n1	ELG1 repair inh inconclusive, Rab9 promoter act inconclusive, FLuc modulator inconclusive, ELG1 genotoxic inconclusive
COc1ccc(/C=N/NC(=O)c2c(-c3ccccc3)noc2C)cc1	none
Cc1cc(NC(=O)c2coc(=O)c(Br)c2)ccc1C(C)C	ELG1 repair inh inconclusive, Rab9 promoter act inconclusive, FLuc modulator 5.4µM, ELG1 genotoxic inconclusive (no result: SMN2 splice up)
N#C/C(=C\N1CCOCC1)c1ccccc1	none
COc1cccc(-c2ccc3ncnc(NCc4cccc(C)c4)c3c2)c1	ELG1 repair inh 16.4µM (no result: SMN2 splice up)
CCOc1cc(OCC)cc(C(=O)Nc2cccc(-c3nc4ccccc4[nH]3)c2)c1	none (no result: ELG1 repair inh, NPC1 prom act, Rab9 promoter act, ELG1 genotoxic)
CN1CCCC2(CCN(C(=O)c3cnccn3)CC2)C1	none (no result: ELG1 repair inh, NPC1 prom act, Rab9 promoter act, FLuc modulator, ELG1 genotoxic)
Cc1ccc(N2CC(C)Cn3c2nc2c3c(=O)[nH]c(=O)n2C)cc1C (stereo not given)	ELG1 repair inh 9.2µM (no result: SMN2 splice up)
CC1=NN(C(N)=S)C(=O)C1N=Nc1ccc(S(N)(=O)=O)cc1 (stereo not given)	FLuc modulator 19µM (no result: SMN2 splice up)
COc1cc(/C=C2/SC(=S)N(CC(=O)O)C2=O)ccc1OC(=O)c1cccs1	FLuc modulator 4.78µM (no result: SMN2 splice up)
CC(c1nccs1)N(C)C(=O)CCc1nnc(-c2ccc(-c3ccccc3)cc2)o1 (stereo not given)	FLuc modulator 12µM (no result: SMN2 splice up)
COc1ccc(CCNC(=O)c2cc(Nc3cc(C)cc(C)c3)nc3ccccc23)cc1OC	FLuc modulator 6.01µM (no result: ELG1 repair inh, NPC1 prom act, Rab9 promoter act, ELG1 genotoxic)
O=C(NC1=NCCS1)c1cc(Cl)ccc1Cl	none (no result: SMN2 splice up)
Cc1cnc(=O)[nH]c1SCC(=O)Nc1cc(C(F)(F)F)ccc1Cl	none (no result: ELG1 repair inh, SMN2 splice up, NPC1 prom act, Rab9 promoter act, ELG1 genotoxic)
Cc1ccc(-n2c(=O)c3sccc3n(Cc3cc(=O)n4cc(Cl)ccc4n3)c2=O)cc1F	SMN2 splice up 35µM
Cc1cccc(C(=O)NNC(=O)C23CC4CC(CC(C4)C2)C3)c1O	FLuc modulator 15µM (no result: SMN2 splice up)
Cc1ccc(OCCSc2nc3ccccc3n2CC(=O)N2CCOCC2)c(C)c1	none (no result: ELG1 repair inh, SMN2 splice up, NPC1 prom act, Rab9 promoter act, ELG1 genotoxic)
COc1ccc(C(=O)NCCONC(=O)c2ccc(OC)cc2)cc1	none (no result: SMN2 splice up)
O=C(Oc1ccc2c(c1)OCO2)c1ccc(F)cc1Cl	ELG1 repair inh inconclusive, Rab9 promoter act inconclusive, FLuc modulator 2.7µM
COCCS(=O)(=O)N(Cc1ccccc1)[C@H](C(=O)OC)C(C)C	none (no result: SMN2 splice up, NPC1 prom act, Rab9 promoter act, FLuc modulator)
